Results on 40 molecules are retold here after PubChem BioAssay (NCATS).

Records with an inconclusive call do not appear. Unmarked numbers belong to inactive results. The call rests on the fitted dose curve; in most records, active means well fitted inhibition curve with a large enough effect; inconclusive means small, poorly fitted or top-dose-only effect; inactive means no such curve, though single readings can be large or run the other way.

The target in this experiment is Endonuclease 4 (Escherichia coli (strain K12)) (UniProt P0A6C1). Description: Counterscreen for APE1 Inhibitors: qHTS Validation Assay for Inhibitors of Endonuclease IV (AID 1708). The following applies: E. coli endonuclease IV, DNA cleavage fluorescence; series mostly up to 57.1 µM; activity change, negative = inhibition: at the top concentration. An excerpt:
Assay Provider: David M. Wilson, III, National Institute on Aging, NIH
Screening Center PI: Austin, C.P.
Screening Center: NIH Chemical Genomics Center [NCGC]
Escherichia coli endonuclease IV (Endo IV) is the key member of the AP endonuclease superfamily that catalyzes the cleavage of damaged DNA backbone immediately 5' of an AP site. E. coli EndoIV has the same functional activities as human APE1 but has no sequence or structural homology to the human protein. Herein, we utilize E. coli EndoIV to counter screen compound libraries as part of a high-throughput campaign for APE1 inhibitor identification. A concentration-response screen of the LOPAC1280 collection was performed under experimental conditions identical to those used in the APE1 screen.
Inhibition of APE1 activity was screened by utilizing double-stranded short substrate containing tetrahydrofuran (THF) abasic site labeled with rhodamine-type fluorophore (TAMRA) at the 5'-end and with non-fluorescent Black Hole Quencher-2 (BHQ-2) at the opposing 3'-end. An increase in the fluorescence intensity due to incision of the abasic site by APE1 was used to measure the enzyme activity.
Buffer: 50 mM Tris-HCl (pH 7.5) containing 50mM NaCl, 2 mM MgCl2, 1 mM DTT and 0.01% Tween-20.
Buffer in columns 3 and 4 as negative control (no enzyme).
Substrate: 50 nM final concentration of TAMRA/BHQ-2 substrate dispensed throughout the plate.
Enzyme: 2 nM E. coli EndoIV final concentration in columns 1, 2, 5-48. Column 1 is neutral (100% activity).
Control: Pintool transfer of control inhibitor NSC-13755 to column 2 of all assay plates. Two-fold, 16 pt dilution in duplicate to produce final concentrations in the 5.75 uM - 0.175 nM range.
Three uL of enzyme were dispensed to 1536-well Greiner black solid bottom plates. Compounds (23 nL) were transferred via Kalypsys pintool. The plates were incubated for 15 min at room temperature, and then 1 uL of substrate solution was added to start the reaction. The plates were immediately transferred into ViewLux High-throughput CCD imager (Perkin-Elmer) in order to measure the reaction progress in kinetic mode (three reads every 60 seconds) using 525 nm excitation and 598 nm emission fluorescence protocol. The fluorescence intensity difference between the third and the first time points was used to compute reaction progress.
A general note: Counterscreens check selectivity or assay interference.
Consider `NC(N)=NC(N)=Nc1ccccc1`, for which the “activity change, negative = inhibition” value is -8.67%.

Turning to `NOCC(=O)O`, the “activity change, negative = inhibition” value was -4.34%.

Take `CCn1c(=O)[nH]c2cc(Cl)c(Cl)cc21`: the “activity change, negative = inhibition” value was -4.02%.

On to `CC(N)=O`, for which the “activity change, negative = inhibition” value is -9.56%.

For the molecule `CN1C2CCC1CC(OC(c1ccccc1)c1ccccc1)C2` (stereo not given), the “activity change, negative = inhibition” value was -7.55%.

With `NC1(C(=O)O)CC1`, the “activity change, negative = inhibition” value was -2.33%.

Turning to `CCCn1c(=O)c2[nH]c(-c3ccc(S(=O)(=O)O)cc3)nc2n(CCC)c1=O`, the “activity change, negative = inhibition” value is -5.46%.

As for `NC1CCN(O)C1=O` (stereo not given), the “activity change, negative = inhibition” value was -2.65%.

Regarding `Nc1ccc(N2C(=O)c3ccccc3C2=O)c(Cl)c1`, the “activity change, negative = inhibition” value is -3.78%.

Consider `CCCCCCCCCCCCCCSCC(=O)O`, for which the “activity change, negative = inhibition” value is -2.97%.

For the molecule `NC(=O)CC[C@H](N)C(=O)O`, the “activity change, negative = inhibition” value is -7.39%.

As for `O=C(O)C1CN(CCCP(=O)(O)O)CCN1` (stereo not given), the “activity change, negative = inhibition” value was -2.97%.

With `NCC(O)(CS(=O)(=O)O)c1ccc(Cl)cc1` (stereo not given), the “activity change, negative = inhibition” value is -1.29%.

As for `C=CCN1CCc2cc(O)c(O)cc2C(c2ccccc2)C1` (stereo not given), the “activity change, negative = inhibition” value is 37.9%.

As to `O=C(O)Cc1ccc(O)c(O)c1`, the “activity change, negative = inhibition” value is 24.6%.

With `COc1cc(C(O)C(=O)O)ccc1O` (stereo not given), the “activity change, negative = inhibition” value is -7.95%.

Regarding `N[C@H](C(=O)O)[C@H](O)C(=O)O`, the “activity change, negative = inhibition” value was -5.7%.

As to `O=C(O)C1CCCNC1` (stereo not given), the “activity change, negative = inhibition” value was -0.643%.

For the molecule `NC1(C(=O)O)CCc2cc(C(=O)O)ccc21` (stereo not given), the “activity change, negative = inhibition” value was -8.76%.

With `CNC(=O)c1cc2c(cn1)[nH]c1ccccc12`, the “activity change, negative = inhibition” value is -1.53%.

For `CN(C)S(=O)(=O)c1ccc2c(c1)/C(=C/c1cc3c([nH]1)CCCC3)C(=O)N2`, the “activity change, negative = inhibition” value was -4.58%.

In the case of `Cc1cccc(C2CN(C)CCc3c2cc(O)c(O)c3Cl)c1` (stereo not given), the “activity change, negative = inhibition” value is 5.78%.

For the molecule `O=C(O)CCC(=O)N1CCCC1C(=O)O` (stereo not given), the “activity change, negative = inhibition” value is -5.7%.

As for `CC1CNCCN1S(=O)(=O)c1cccc2cnccc12` (stereo not given), the “activity change, negative = inhibition” value is -7.47%.

As to `COc1cc(/C=C(\C#N)C(=O)c2ccc(O)c(O)c2)cc(I)c1O`, the “activity change, negative = inhibition” value was 24.3%.

`COC(=O)C1=C(C)NC(C)=C([N+](=O)[O-])C1c1ccccc1C(F)(F)F` (stereo not given): the “activity change, negative = inhibition” value was -13.8%.

For `CC(C)C[C@H](NC(=O)[C@H](O)[C@H](N)Cc1ccccc1)C(=O)O`, the “activity change, negative = inhibition” value is -8.27%.

On to `O=C(O)c1cc(=O)cc(C(=O)O)[nH]1`, for which the “activity change, negative = inhibition” value was -13.2%.

Take `CCSC(=N)N`: the “activity change, negative = inhibition” value is -0.643%.

As to `O=c1cc(O)cc(/C=C/c2ccc(O)c(O)c2)o1`, the “activity change, negative = inhibition” value was 102%.

On to `C=C(C)C1CC=C(C(=O)O)CC1` (stereo not given), for which the “activity change, negative = inhibition” value was -9.32%.

Consider `CN[C@H](CC(=O)O)C(=O)O`, for which the “activity change, negative = inhibition” value was -0.402%.

As for `CC[C@@H]1Cc2cc(O)ccc2C2=C1c1ccc(O)cc1C[C@H]2CC`, the “activity change, negative = inhibition” value is -8.84%.

With `COc1ccc(-c2ccc(N)[n+](CCCC(=O)O)n2)cc1`, the “activity change, negative = inhibition” value is -13.8%.

Regarding `Cn1cc(C(F)(F)F)nc1-c1ccc(OCC(O)CNCCOc2ccc(O)c(C(N)=O)c2)cc1` (stereo not given), the “activity change, negative = inhibition” value is -8.03%.

Consider `COc1ccc2c(c1)CCC1C2CC[C@@]2(C)C1CC[C@@H]2NCCCCCCN1C(=O)C=CC1=O` (stereo not given in full), for which the “activity change, negative = inhibition” value was -8.11%.

Consider `CCN(c1nc(N)c(C(=O)N=C(N)N)nc1Cl)C(C)C`, for which the “activity change, negative = inhibition” value was -5.3%.

`O=[N+]([O-])c1cccc2c(Br)[nH]nc12`: the “activity change, negative = inhibition” value is 1.04%.

Take `COC(=O)C(N)Cc1ccc(Cl)cc1` (stereo not given): the “activity change, negative = inhibition” value is -3.13%.

In the case of `NCC(O)c1ccc(O)c(O)c1` (stereo not given), the “activity change, negative = inhibition” value is 18.8%.
